Source: PubChem BioAssay AID1159580 (chemical genetic matrix, 2015)
Among all 5,500 compounds or so, about 2,000 (36%) were called active. About 18% were inconclusive and are not listed. Cut-off read from the data, not from the text of the source: active = normalized growth mostly below about 0.91 (no sharp cut-off); inconclusive = no clear call, values can overlap the other calls; inactive = mostly above about 0.92. Some of the results follow.

Experiment: chemical genetic growth profiling, strain panel (AID 1159580);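 note: tested at 20 µM; growth read once vehicle control cultures reached saturation at 30 °C; 1 = growth at the plate median or of vehicle wells; lower values mean less growth of the strain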
Conditions: growth OD
[1] = S. cerevisiae deletion strains, locus YDL101C, strain DUN1, hits give low values
[2] = S. cerevisiae deletion strains, locus YHR030C, strain SLT2, hits give low values

Measured: normalized growth

N/C(=N/OCc1c(F)cccc1Cl)c1ccc(Cl)cc1
active: [2] 0.721 | S. cerevisiae deletion strains, locus YHR079C, strain IRE1, hits give low values 0.326 | S. cerevisiae deletion strains, locus YLR113W, strain HOG1, hits give low values 0.785 | S. cerevisiae deletion strains, locus YPL256C, strain CLN2, hits give low values 0.767
inactive: S. cerevisiae deletion strains, locus YAR019C, strain CDC15, hits give low values 0.914 | S. cerevisiae deletion strains, locus YBL105C, strain PKC1, hits give low values 0.922 | S. cerevisiae deletion strains, locus YBR135W, strain CKS1, hits give low values 0.929 | S. cerevisiae deletion strains, locus YBR136W, strain MEC1, hits give low values 0.92 | S. cerevisiae deletion strains, locus YBR160W, strain CDC28, hits give low values 0.932 | S. cerevisiae deletion strains, locus YDL017W, strain CDC7, hits give low values 0.921 | S. cerevisiae deletion strains, locus YDL028C, strain MPS1, hits give low values 0.93 | [1] 0.921 | S. cerevisiae deletion strains, locus YDL108W, strain KIN28, hits give low values 0.922 | S. cerevisiae deletion strains, locus YDL132W, strain cdc53, hits give low values 0.95 | S. cerevisiae deletion strains, locus YDL214C, strain PRR2, hits give low values 0.91 | S. cerevisiae deletion strains, locus YDR052C, strain DBF4, hits give low values 0.941 | S. cerevisiae deletion strains, locus YDR054C, strain cdc34, hits give low values 0.905 | S. cerevisiae deletion strains, locus YDR226W, strain ADK1, hits give low values 0.905 | S. cerevisiae deletion strains, locus YDR477W, strain SNF1, hits give low values 0.92 | S. cerevisiae deletion strains, locus YER123W, strain YCK3, hits give low values 0.934 | S. cerevisiae deletion strains, locus YER133W, strain GLC7, hits give low values 0.912 | S. cerevisiae deletion strains, locus YFL009W, strain cdc4, hits give low values 0.913 | S. cerevisiae deletion strains, locus YFL029C, strain CAK1, hits give low values 0.922 | S. cerevisiae deletion strains, locus YFR003C, strain YPI1, hits give low values 0.924 | S. cerevisiae deletion strains, locus YFR019W, strain FAB1, hits give low values 0.914 | S. cerevisiae deletion strains, locus YFR028C, strain CDC14, hits give low values 0.94 | S. cerevisiae deletion strains, locus YGR040W, strain KSS1, hits give low values 0.919 | S. cerevisiae deletion strains, locus YGR052W, strain FMP48, hits give low values 0.925 | S. cerevisiae deletion strains, locus YGR092W, strain DBF2, hits give low values 0.824 | S. cerevisiae deletion strains, locus YHR082C, strain KSP1, hits give low values 0.974 | S. cerevisiae deletion strains, locus YHR205W, strain SCH9, hits give low values 0.765 | S. cerevisiae deletion strains, locus YIL147C, strain SLN1, hits give low values 0.916 | S. cerevisiae deletion strains, locus YJL095W, strain BCK1, hits give low values 0.842 | S. cerevisiae deletion strains, locus YJL128C, strain PBS2, hits give low values 0.945 | S. cerevisiae deletion strains, locus YJL157C, strain FAR1, hits give low values 0.929 | S. cerevisiae deletion strains, locus YJR016C, strain ILV3, hits give low values 0.929 | S. cerevisiae deletion strains, locus YJR066W, strain TOR1 (second series), hits give low values 0.962 | S. cerevisiae deletion strains, locus YJR066W, strain TOR1, hits give low values 0.93 | S. cerevisiae deletion strains, locus YKL048C, strain ELM1, hits give low values 0.903 | S. cerevisiae deletion strains, locus YKL067W, strain YNK1, hits give low values 0.923 | S. cerevisiae deletion strains, locus YKL101W, strain HSL1, hits give low values 0.911 | S. cerevisiae deletion strains, locus YKL193C, strain SDS22, hits give low values 0.907 | S. cerevisiae deletion strains, locus YKL203C, strain TOR2, hits give low values 0.997 | S. cerevisiae deletion strains, locus YLR133W, strain CKI1, hits give low values 0.935 | S. cerevisiae deletion strains, locus YLR403W, strain SFP1, hits give low values 0.847 | S. cerevisiae deletion strains, locus YML070W, strain DAK1, hits give low values 0.909 | S. cerevisiae deletion strains, locus YMR001C, strain CDC5, hits give low values 0.916 | S. cerevisiae deletion strains, locus YMR205C, strain PFK2 (second series), hits give low values 0.886 | S. cerevisiae deletion strains, locus YMR277W, strain FCP1, hits give low values 0.919 | S. cerevisiae deletion strains, locus YNL006W, strain LST8, hits give low values 0.928 | S. cerevisiae deletion strains, locus YNL020C, strain ARK1, hits give low values 0.926 | S. cerevisiae deletion strains, locus YNL161W, strain CBK1, hits give low values 0.916 | S. cerevisiae deletion strains, locus YNL183C, strain NPR1, hits give low values 0.956 | S. cerevisiae deletion strains, locus YNL207W, strain RIO2, hits give low values 0.903 | S. cerevisiae deletion strains, locus YNL222W, strain SSU72, hits give low values 0.933 | S. cerevisiae deletion strains, locus YNL307C, strain MCK1 (second series), hits give low values 0.917 | S. cerevisiae deletion strains, locus YOL078W, strain AVO1, hits give low values 0.915 | S. cerevisiae deletion strains, locus YOL136C, strain PFK27, hits give low values 0.901 | S. cerevisiae deletion strains, locus YOR061W, strain CKA2, hits give low values 0.966 | S. cerevisiae deletion strains, locus YOR119C, strain RIO1, hits give low values 0.983 | S. cerevisiae deletion strains, locus YOR231W, strain MKK1, hits give low values 0.932 | S. cerevisiae deletion strains, locus YOR329C, strain SCD5, hits give low values 0.915 | S. cerevisiae deletion strains, locus YPL031C, strain PHO85, hits give low values 0.902 | S. cerevisiae deletion strains, locus YPL153C, strain RAD53, hits give low values 0.933 | S. cerevisiae deletion strains, locus YPL204W, strain HRR25, hits give low values 0.908 | S. cerevisiae deletion strains, locus YPL209C, strain IPL1, hits give low values 0.919 | S. cerevisiae deletion strains, locus YPR025C, strain CCL1, hits give low values 0.926 | S. cerevisiae deletion strains, locus YPR106W, strain ISR1, hits give low values 0.915 | S. cerevisiae deletion strains, locus YPR111W, strain DBF20, hits give low values 0.911 | S. cerevisiae deletion strains, strain NNK1, hits give low values 0.899 | S. cerevisiae deletion strains, strain TSCII, hits give low values 0.91

N=C(N)SCc1c(F)cccc1Cl
inactive: S. cerevisiae deletion strains, locus YAL013W, strain DEP1, hits give low values 0.996 | S. cerevisiae deletion strains, locus YBR229C, strain ROT2, hits give low values 0.986 | S. cerevisiae deletion strains, locus YCL061C, strain MRC1, hits give low values 1.01 | [1] 0.968 | S. cerevisiae deletion strains, locus YDL134C, strain PPH21, hits give low values 1 | S. cerevisiae deletion strains, locus YDR150W, strain NUM1, hits give low values 0.984 | S. cerevisiae deletion strains, locus YEL061C, strain CIN8, hits give low values 0.98 | S. cerevisiae deletion strains, locus YGR078C, strain PAC10, hits give low values 0.989 | S. cerevisiae deletion strains, locus YGR229C, strain SMI1, hits give low values 0.998 | [2] 0.947 | S. cerevisiae deletion strains, locus YHR087W, strain rtc3, hits give low values 0.978 | S. cerevisiae deletion strains, locus YJR043C, strain POL32, hits give low values 0.99 | S. cerevisiae deletion strains, locus YJR075W, strain HOC1, hits give low values 0.991 | S. cerevisiae deletion strains, locus YKL190W, strain CNB1, hits give low values 0.983 | S. cerevisiae deletion strains, locus YLR039C, strain RIC1, hits give low values 0.978 | S. cerevisiae deletion strains, locus YLR058C, strain SHM2 (second series), hits give low values 0.986 | S. cerevisiae deletion strains, locus YLR085C, strain ARP6, hits give low values 0.993 | S. cerevisiae deletion strains, locus YLR262C, strain YPT6, hits give low values 0.989 | S. cerevisiae deletion strains, locus YML094W, strain GIM5, hits give low values 0.935 | S. cerevisiae deletion strains, locus YMR219W, strain ESC1, hits give low values 1 | S. cerevisiae deletion strains, locus YMR263W, strain SAP30, hits give low values 1.04 | S. cerevisiae deletion strains, locus YNL128W, strain TEP1, hits give low values 0.968 | S. cerevisiae deletion strains, locus YNL153C, strain GIM3, hits give low values 1.01 | S. cerevisiae deletion strains, locus YNL298W, strain CLA4 (second series), hits give low values 0.96 | S. cerevisiae deletion strains, locus YNL322C, strain KRE1, hits give low values 0.982 | S. cerevisiae deletion strains, locus YNR030W, strain Alg12, hits give low values 0.975 | S. cerevisiae deletion strains, locus YPL055C, strain LGE1, hits give low values 0.956 | S. cerevisiae deletion strains, locus YPL241C, strain CIN2, hits give low values 1.12 | S. cerevisiae deletion strains, locus YPR135W, strain CTF4, hits give low values 0.896 | S. cerevisiae strains, strain wild type, hits give low values 0.986
